Calls of active or inactive are those of the source. Unless noted, how the calls were made is not given here.
Legend:
[1] = tested on: Wnt5a (protein binding on small-molecule microarray); experiment: Wnt5a binders on small-molecule microarray, primary screen, biophysical, 635/667 nm fluorescence (AID 1142); details: 635 nm fluorescence, higher = more signal;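 further: fluorescence read at 667 nm with signal to noise per printed feature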
[2] = cell viability in Huh7 cells, primary screen, cytotoxicity control for HCV replication inhibitor project, CellTiter-Glo luminescence, basal, 48 h (AID 1143); details: Huh7 HCV replicon, higher = more signal, called active from +8 up or from −8 down;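 further: Huh7 hepatoma cells carrying a hepatitis C replication reporter with no stimulus; test concentration not given here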
[3] = P. aeruginosa biofilm formation inhibitors, primary screen, PAO1 strain, BacTiter-Glo luminescence, LB-PBS (AID 1144); details: 12 h, higher = more signal
[4] = CREB reporter modulators without forskolin, primary screen, cell-based, PC12, CRE-LacZ reporter, unstimulated (AID 1145); details: no forskolin, luminescence, 4.5 h, higher = more signal, called active from +8 up or from −8 down
[5] = CREB reporter modulators under forskolin, primary screen, cell-based, PC12, CRE-LacZ reporter, forskolin-stimulated (AID 1146); details: luminescence, 4.5 h, higher = more signal, called active from +8 up or from −8 down;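 further: PC12 cells with 6xCRE LacZ reporter stimulated by forskolin 10 µM; beta-galactosidase reporter signal reflecting CREB driven transcription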
[6] = biological target: Streptavidin (Streptomyces avidinii) (UniProt P22629); experiment: streptavidin binders on small-molecule microarray, primary screen, artefact control for SMM compound annotation, biophysical, 635/667 nm fluorescence (AID 1147); details: streptavidin binding, higher = more signal;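 further: signal reflects streptavidin binding to arrayed compounds as a control protein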
Sequence of Streptavidin (Streptomyces avidinii) (P22629 whole entry, looked up): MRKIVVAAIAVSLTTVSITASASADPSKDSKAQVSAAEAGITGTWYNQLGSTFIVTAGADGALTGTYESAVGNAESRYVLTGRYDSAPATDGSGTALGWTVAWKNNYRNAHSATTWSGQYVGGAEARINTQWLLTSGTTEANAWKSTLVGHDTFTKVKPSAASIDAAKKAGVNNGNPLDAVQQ

[7] = small-molecule binders of probe aInhba, primary screen, biochemical, small-molecule microarray, 635/667 nm fluorescence (AID 1148); details: higher = more signal;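 further: score merges 667nm spot fluorescence with signal-to-noise for antibody binding to printed compounds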
Torsin-1A (Homo sapiens) [8] = biological target: Torsin-1A (Homo sapiens) (UniProt O14656); experiment: torsin A binders from cell lysate, primary screen, small-molecule microarray, wild-type, 635/667 nm (AID 1149); details: COS7 hTOR1A-WT lysate, 635 nm fluorescence, higher = more signal
Sequence of Torsin-1A (Homo sapiens) (O14656 whole entry, looked up): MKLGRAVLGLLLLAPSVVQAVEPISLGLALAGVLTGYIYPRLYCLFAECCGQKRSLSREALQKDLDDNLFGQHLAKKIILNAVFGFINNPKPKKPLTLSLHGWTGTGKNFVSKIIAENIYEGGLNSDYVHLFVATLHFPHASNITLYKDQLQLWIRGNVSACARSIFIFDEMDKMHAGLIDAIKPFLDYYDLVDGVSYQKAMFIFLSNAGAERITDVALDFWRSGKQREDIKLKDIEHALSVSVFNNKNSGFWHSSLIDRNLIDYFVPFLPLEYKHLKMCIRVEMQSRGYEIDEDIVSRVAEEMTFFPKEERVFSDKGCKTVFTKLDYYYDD

Torsin-1A (Homo sapiens) [9] = biological target: Torsin-1A (Homo sapiens) (UniProt O14656); experiment: small-molecule binders of mutant TOR1A in lysate, primary screen, cell lysate, small-molecule microarray, COS7 lysate, 635/667 nm fluorescence (AID 1150); details: COS7 hTOR1A mutant lysate, 635 nm fluorescence, higher = more signal;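 further: score pools 667 nm emission and signal to noise measuring lysate protein binding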
[10] = tested on: Sonic hedgehog protein (Shh); experiment: small-molecule binders of Shh protein, primary screen, biochemical, small-molecule microarray, 635/667 nm fluorescence (AID 1151); details: small-molecule microarray binding, 635 nm fluorescence; higher = more signal;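 further: Shh protein binding to compounds spotted on small-molecule microarray slides; score combines spot fluorescence intensity with signal-to-noise across triplicate slides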
[11] = E. coli DRC41 culture turbidity changes, primary screen, E. coli filamentation inducer project, strain DRC41, OD650, 48 h (AID 1152);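 further: E. coli MC1000 strain DRC41 lacking acrAB efflux pump and sulA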; details: E. coli DRC41 (acrAB sulA), higher = more signal, called active from +8 up or from −8 down
[12] = small-molecule binders of probe aLefty1, primary screen, biochemical, small-molecule microarray, 635/667 nm fluorescence (AID 1153); details: higher = more signal;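 further: score merges spot fluorescence with signal-to-noise ratio from the scanned slide images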
[13] = PSAC antagonists in infected red cells, primary screen, cell-based, P. falciparum Indochina, OD700, 1 h (AID 1154); details: P. falciparum Indochina infected RBC osmotic lysis, higher = more signal, called active from +8 up or from −8 down
[14] = PSAC antagonists in infected red cells, primary screen, cell-based, P. falciparum Indochina, OD700, 2 h (AID 1155);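 further: lysis reports solute entry through the parasite surface anion channel PSAC; channel blockers reduce lysis of infected cells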; details: P. falciparum Indochina infected erythrocytes, osmotic lysis OD700; higher = more signal, called active from +8 up or from −8 down
[15] = osmotic lysis modulators in infected erythrocytes, primary screen, PSAC antagonist project, cell-based, P. falciparum Indochina, OD700, 3 h (AID 1156); details: higher = more signal, called active from +8 up or from −8 down
[16] = PSAC antagonists in infected red cells, primary screen, cell-based, P. falciparum Indochina, OD700, 18 h (AID 1157); details: P. falciparum Indochina infected erythrocytes, osmotic lysis OD700, 18 h; higher = more signal, called active from +8 up or from −8 down
[17] = modulators of S6 phosphorylation in cells, primary screen, cell-based, A549, cytoblot, luminescence, serum-stimulated (AID 1158); details: A549 phospho-S6 cytoblot, 5 h, higher = more signal;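 further: serum-stimulated A549 lung adenocarcinoma cells; signal is phosphorylated S6 detected by cytoblot immunostaining with HRP secondary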
[18] = biological target: NADPH oxidase 2 (Homo sapiens) (UniProt P04839); experiment: NOX2-dependent H2O2 signal modulators, primary screen, NOX inhibitor project, cell-based, HEK293-NOX2, PMA-stimulated, Amplex Red fluorescence (AID 1159); details: 45 min, higher = more signal, called active from +8 up or from −8 down; further: test concentration not given here
Sequence of NADPH oxidase 2 (Homo sapiens) (P04839 whole entry, looked up): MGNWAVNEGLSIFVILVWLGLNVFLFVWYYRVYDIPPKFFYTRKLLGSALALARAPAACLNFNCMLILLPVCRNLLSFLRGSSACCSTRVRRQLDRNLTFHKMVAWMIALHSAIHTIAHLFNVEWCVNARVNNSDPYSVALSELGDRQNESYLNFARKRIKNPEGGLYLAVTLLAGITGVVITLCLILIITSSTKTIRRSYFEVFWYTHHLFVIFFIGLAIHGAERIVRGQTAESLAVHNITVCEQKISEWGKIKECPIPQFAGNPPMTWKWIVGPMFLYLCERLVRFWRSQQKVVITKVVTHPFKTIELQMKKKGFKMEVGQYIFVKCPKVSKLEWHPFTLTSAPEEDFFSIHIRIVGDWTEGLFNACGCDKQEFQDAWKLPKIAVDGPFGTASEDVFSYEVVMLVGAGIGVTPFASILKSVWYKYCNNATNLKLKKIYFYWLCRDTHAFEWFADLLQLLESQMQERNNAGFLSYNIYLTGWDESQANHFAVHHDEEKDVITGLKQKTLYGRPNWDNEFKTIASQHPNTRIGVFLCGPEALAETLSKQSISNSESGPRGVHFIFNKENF

[19] = biological target: NADPH oxidase 4 (Homo sapiens) (UniProt Q9NPH5); experiment: NOX4-dependent H2O2 signal modulators, primary screen, NOX inhibitor project, cell-based, HEK293-NOX4, tetracycline-induced, Amplex Red fluorescence (AID 1160); details: 45 min, higher = more signal, called active from +8 up or from −8 down
Sequence of NADPH oxidase 4 (Homo sapiens) (Q9NPH5 whole entry, looked up): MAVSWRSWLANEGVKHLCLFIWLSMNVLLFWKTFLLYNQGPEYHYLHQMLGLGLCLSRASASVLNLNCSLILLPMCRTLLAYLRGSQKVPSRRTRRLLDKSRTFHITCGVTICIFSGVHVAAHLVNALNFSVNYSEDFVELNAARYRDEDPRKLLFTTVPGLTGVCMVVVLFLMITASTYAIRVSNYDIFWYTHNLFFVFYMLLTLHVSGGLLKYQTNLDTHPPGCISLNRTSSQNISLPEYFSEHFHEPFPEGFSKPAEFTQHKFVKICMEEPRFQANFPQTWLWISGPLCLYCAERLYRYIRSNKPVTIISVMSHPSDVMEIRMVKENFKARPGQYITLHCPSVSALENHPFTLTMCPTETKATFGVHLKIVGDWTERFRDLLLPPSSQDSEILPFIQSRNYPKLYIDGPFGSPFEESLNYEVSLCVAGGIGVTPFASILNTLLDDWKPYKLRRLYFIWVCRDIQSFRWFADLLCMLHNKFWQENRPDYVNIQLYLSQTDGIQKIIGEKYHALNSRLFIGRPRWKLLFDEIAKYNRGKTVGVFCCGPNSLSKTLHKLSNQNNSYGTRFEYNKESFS

[20] = biological target: NADPH oxidase 5 (Homo sapiens) (UniProt Q96PH1); experiment: NOX5-dependent H2O2 signal modulators, primary screen, NOX inhibitor project, cell-based, HEK293-NOX5, Amplex Red fluorescence (AID 1161); details: HEK293-NOX5, ionomycin, 45 min, higher = more signal
Sequence of NADPH oxidase 5 (Homo sapiens) (Q96PH1 whole entry, looked up): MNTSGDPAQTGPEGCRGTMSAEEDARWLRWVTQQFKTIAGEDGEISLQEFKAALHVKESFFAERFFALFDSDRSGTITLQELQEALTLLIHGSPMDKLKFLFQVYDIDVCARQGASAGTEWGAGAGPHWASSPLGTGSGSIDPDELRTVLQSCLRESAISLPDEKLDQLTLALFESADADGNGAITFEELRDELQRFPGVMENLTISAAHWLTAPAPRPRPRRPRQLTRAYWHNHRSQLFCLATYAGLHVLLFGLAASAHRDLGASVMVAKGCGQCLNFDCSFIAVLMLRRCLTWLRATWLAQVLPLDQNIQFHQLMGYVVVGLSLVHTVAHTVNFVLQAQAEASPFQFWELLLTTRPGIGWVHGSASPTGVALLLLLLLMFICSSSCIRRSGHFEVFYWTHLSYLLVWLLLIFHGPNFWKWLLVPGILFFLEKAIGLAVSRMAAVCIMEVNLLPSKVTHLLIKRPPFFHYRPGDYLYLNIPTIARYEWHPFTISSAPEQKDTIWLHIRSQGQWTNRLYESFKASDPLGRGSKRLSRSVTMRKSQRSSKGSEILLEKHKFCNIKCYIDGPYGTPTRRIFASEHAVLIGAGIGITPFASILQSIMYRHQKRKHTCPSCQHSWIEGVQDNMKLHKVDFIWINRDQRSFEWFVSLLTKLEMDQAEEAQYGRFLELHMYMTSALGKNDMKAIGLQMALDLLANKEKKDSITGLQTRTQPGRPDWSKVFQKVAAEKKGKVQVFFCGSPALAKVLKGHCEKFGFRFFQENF

Row | Structure (SMILES) | composite z-score [1] | z-score [2] | z-score [3] | z-score [4] | z-score [5] | composite z-score [6] | composite z-score [7] | composite z-score (Torsin-1A (Homo sapiens) [8]) | composite z-score (Torsin-1A (Homo sapiens) [9]) | composite z-score [10] | z-score [11] | composite z-score [12] | z-score [13] | z-score [14] | z-score [15] | z-score [16] | z-score [17] | z-score [18] | z-score [19] | z-score [20]
1 | COCCOC(=O)N1C(=O)[C@@]2(c3cc(C#CC4=CCCCC4)ccc31)[C@H](c1ccccc1OCCO)N1[C@H](c3ccccc3)[C@H](c3ccccc3)OC(=O)[C@H]1[C@@H]2C(=O)NC[C@H](O)c1ccccc1 | 0.6 | -4.97 (inactive) | 0.819 (inactive) | -0.329 (inactive) | 0.083 (inactive) | 0.423 | -0.0428 | 0.281 | 0.501 | 2.13 | -0.801 (inactive) | 0.457 | 1.34 (inactive) | 2.19 (inactive) | -1.61 (inactive) | 0.703 (inactive) | -0.0585 | 1.79 (inactive) | 0.529 (inactive) | 1.81
2 | CC(C)N1C(=O)C[C@@](C(=O)NC2CC2)(c2ccc([N+](=O)[O-])cc2)[C@H]1c1ccc(CO)cc1 | -0.0471 | -4.5 (inactive) | -0.0956 (inactive) | 1.82 (inactive) | -0.673 (inactive) | -0.677 | -0.252 | -1.39 | 1.4 | -0.161 | 1.3 (inactive) | -0.231 | 2.45 (inactive) | -0.224 (inactive) | 2.85 (inactive) | -0.9 (inactive) | 2.28 | -0.281 (inactive) | -1.89 (inactive) | -1.78
3 | COc1ccc([Si](C)(C)[C@@H]2[C@@H](CCO)O[C@]3(C(=O)N(Cc4cccc(NC(=O)[C@H](C)O)c4)c4ccccc43)[C@H]2C)cc1 | 0.736 | -8.02 (active) | -1.07 (inactive) | 10.2 (active) | -1.88 (inactive) | 0.887 | -0.128 | 0.23 | 0.97 | 0.533 | -1.19 (inactive) | 0.286 | 9.14 (active) | 2.91 (inactive) | -1.04 (inactive) | 1.35 (inactive) | -0.472 | -0.881 (inactive) | 0.436 (inactive) | -0.256
4 | COCCOC(=O)N1C(=O)[C@@]2(c3cc(C#CC4(O)CCCCCC4)ccc31)[C@H](C(=O)N1CCc3cc(OC)c(OC)cc3C1)[C@H]1C(=O)O[C@H](c3ccccc3)[C@H](c3ccccc3)N1[C@@H]2c1ccc(OCCO)cc1 | 0.536 | -1.38 (inactive) | -0.555 (inactive) | -0.465 (inactive) | 0.581 (inactive) | 1.04 | -0.0736 | 0.71 | 0.362 | 1.58 | -0.073 (inactive) | -0.469 | 7.39 (inactive) | 2.64 (inactive) | 1.41 (inactive) | 1.64 (inactive) | 0.272 | 1.6 (inactive) | 0.614 (inactive) | 1.74
5 | CCOC(=O)C[C@H]1[C@H](OC(=O)c2ccc(C(=O)c3ccccc3)cc2)[C@@H](NC(=O)C2CCCCC2)c2cc(OCCCO)ccc2N1C(=O)c1ccc2ccccc2n1 | 0.233 | 0.233 (inactive) | -1.09 (inactive) | -0.215 (inactive) | -0.825 (inactive) | 0.731 | -0.0933 | 0.772 | 0.298 | 0.93 | 1.94 (inactive) | 0.596 | 3.11 (inactive) | 0.347 (inactive) | -0.238 (inactive) | 0.0872 (inactive) | 0.0955 | -1.62 (inactive) | 0.402 (inactive) | 0.124
6 | COc1cc2c(cc1O)C(C1CC1)N(C)CC2 (stereo not given) | -0.201 | -0.426 (inactive) | 0.991 (inactive) | 0.479 (inactive) | -1.44 (inactive) | -0.991 | -0.203 | -0.829 | -1.04 | -0.314 | 0.941 (inactive) | -0.0538 | 1.79 (inactive) | 0.546 (inactive) | 0.0776 (inactive) | 0.573 (inactive) | -0.0452 | -4.61 (inactive) | -2.57 (inactive) | -2.96
7 | O=C1C2C=CC(C(O)c3cccc(O)c3)N(Nc3ccc([N+](=O)[O-])cc3)C2C(=O)N1c1ccccc1 (stereo not given) | 0.22 | -0.933 (inactive) | -0.271 (inactive) | -0.257 (inactive) | -0.489 (inactive) | 0.514 | 0.0649 | 0.331 | 0.132 | -0.164 | -0.367 (inactive) | 0.0361 | 23.8 (active) | 5.34 (inactive) | 3.57 (inactive) | 1.22 (inactive) | -0.609 | -2.1 (inactive) | -4.41 (inactive) | -4.26
8 | CCOC(=O)C1=C[C@@H](C(C)C)N(S(=O)(=O)c2ccc(C)cc2)[C@H]1c1ccc(C(F)(F)F)cc1 | 0.418 | -3.82 (inactive) | 0.803 (inactive) | 0.939 (inactive) | -1.13 (inactive) | 0.908 | -0.12 | 0.505 | 0.682 | 0.217 | -1.58 (inactive) | 0.2 | 0.172 (inactive) | 0.279 (inactive) | -0.422 (inactive) | 0.0209 (inactive) | -0.696 | -0.116 (inactive) | 0.024 (inactive) | 0.599
9 | CCCCCC1=C2CNC(C)(C(=O)OC)C=C2C(C)C1=O (stereo not given) | 0.0456 | -0.169 (inactive) | 0.18 (inactive) | 1.34 (inactive) | 1.76 (inactive) | -0.162 | 0.0319 | -0.92 | -0.38 | -0.134 | -1.81 (inactive) | -0.0236 | 0.585 (inactive) | 0.0544 (inactive) | 0.777 (inactive) | 0.373 (inactive) | -0.628 | 0.116 (inactive) | -2.6 (inactive) | -3.07

From PubChem BioAssay
